# In PubChem BioAssay:
# Active and inactive are the calls of the source.
# What was measured:
# [1] = tested on: PRMT1 (protein arginine N-methyltransferase 1); assay: small molecules binding arginine methyltransferase PRMT1 – biochemical, small-molecule microarray, 635 nm fluorescence, primary screen (AID 1088); details: higher = more signal;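 note: binding of Prmt1 protein to compounds spotted on small-molecule microarray slides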
# [2] = growth effects on S. cerevisiae YJM789 – YJM789 clinical isolate, OD600, 24 h, basal, primary screen (AID 1089); details: higher = more signal, called active from +8 up or from −8 down;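 note: growth of clinical yeast isolate S. cerevisiae YJM 789 seeded 1000 cells per well; test concentration not given here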
# [3] = S. pombe growth modifiers, basal conditions – strain 972, OD600, 24 h, no modulator, primary screen (AID 1090);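 note: basal condition with compound alone and no growth modifier present; test concentration not given here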; details: S. pombe 972 growth, higher = more signal, called active from +8 up or from −8 down
# [4] = budding yeast growth modifiers under rapamycin – strain BY4716, OD600, 96 h, primary screen (AID 1091); note: test concentration not given here; details: S. cerevisiae BY4716 + rapamycin, higher = more signal, called active from +8 up or from −8 down
# [5] = target: Torsin-1A-interacting protein 2 (Homo sapiens) (UniProt Q8NFQ8); assay: small molecules binding lysate-expressed LULL1 – cell lysate, human LULL1 lysate, 635/667 nm fluorescence, primary screen (AID 1092); details: small-molecule microarray, hLULL1 lysate binding, 635 nm fluorescence; higher = more signal;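 note: probe is lysate of COS7 cells overexpressing human LULL1; score merges per-feature 667 nm fluorescence with signal-to-noise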
# [6] = optical density change of DRC41 E. coli – strain DRC41, OD650, 24 h, E. coli filamentation project, primary screen (AID 1093);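 note: MC1000 strain lacking acrAB efflux and sulA so SOS filamentation is blocked; test concentration not given here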; details: E. coli DRC41 growth, higher = more signal, called active from +8 up or from −8 down
# [7] = probe aLefty2 binding to arrayed compounds – biochemical, biotinylated probe, 635/667 nm fluorescence, primary screen (AID 1094); details: small-molecule microarray, higher = more signal;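 note: score merges spot fluorescence near 667 nm with spot signal-to-noise ratio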
# [8] = tested on: Noggin (protein binding on small-molecule microarray); assay: small molecules binding Noggin protein – biochemical, 635/667 nm fluorescence, primary screen (AID 1095); details: 635 nm fluorescence, higher = more signal;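 note: score merges 667 nm feature fluorescence with signal to noise over triplicate slides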
# [9] = target: Neurogenic locus notch homolog protein 3 (Homo sapiens) (UniProt Q9UM47); assay: small molecules binding NOTCH3 protein – biochemical, 635/667 nm fluorescence, primary screen (AID 1096); details: small-molecule microarray, 635 nm fluorescence, higher = more signal
# [10] = probe aEGFR binding to arrayed compounds – biochemical, biotinylated probe, 635/667 nm fluorescence, primary screen (AID 1097); details: small-molecule microarray, higher = more signal;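 note: probe is a biotinylated anti-EGFR antibody binding compounds printed on slides; score combines fluorescence near 667 nm and signal to noise of each spot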
# [11] = tested on: Plasmodium falciparum Sir2 (PF13_0152, Sir2A); assay: Plasmodium falciparum Sir2A binding compounds – biochemical, small-molecule microarray, 635 nm fluorescence, primary screen (AID 1098); details: fluorescence 635 nm, higher = more signal;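 note: score merges spot fluorescence intensity with its signal-to-noise ratio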
# [12] = probe aDKK1 binding to arrayed compounds – biochemical, biotinylated probe, 635/667 nm fluorescence, primary screen (AID 1099); details: small-molecule microarray, higher = more signal;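 note: score merges 667nm spot fluorescence with signal to noise across triplicate slides; reference of the scale not given here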
# [13] = probe aCHRDL2 binding to arrayed compounds – biochemical, biotinylated probe, 635/667 nm fluorescence, primary screen (AID 1100); details: small-molecule microarray, higher = more signal
# [14] = change in splice reporter luminescence, either direction, cell-based, HEK293, spliceosome inhibition project, primary screen (AID 1101); details: HEK293 splicing luciferase reporter, 24 h, higher = more signal, called active from +8 up or from −8 down;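 note: HEK293 cells carrying a splicing-competent luciferase reporter gene; test concentration not given here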
# [15] = target: Fibroblast growth factor 10 (Homo sapiens) (UniProt O15520); assay: compounds binding fibroblast growth factor 10 – biochemical, small-molecule microarray, 635 nm fluorescence, primary screen (AID 1102); details: FGF10 binding, fluorescence 635 nm, higher = more signal
# [16] = tested on: glycogen synthase kinase-3 (GSK3A per assay name; protocol says GSK3B); assay: compounds binding glycogen synthase kinase-3 – biochemical, small-molecule microarray, 635 nm fluorescence, GSK3A, primary screen (AID 1103); details: fluorescence 635 nm, higher = more signal; note: the record names both GSK3A and GSK3B
# [17] = target: Epidermal growth factor receptor (Homo sapiens) (UniProt P00533); assay: compounds binding epidermal growth factor receptor – biochemical, small-molecule microarray, 635 nm fluorescence, primary screen (AID 1104); details: EGFR binding, higher = more signal;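 note: score merges 667 nm emission intensity with spot signal to noise over triplicate slides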
# [18] = target: Follistatin-related protein 3 (Homo sapiens) (UniProt O95633); assay: compounds binding follistatin-related protein 3 – biochemical, small-molecule microarray, 635 nm fluorescence, primary screen (AID 1105); details: FSTL3 binding, higher = more signal;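 note: score merges emission near 667 nm and signal to noise per printed spot across three slides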
# [19] = target: Dickkopf-related protein 1 (Homo sapiens) (UniProt O94907); assay: small molecules binding DKK1 protein – biochemical, small-molecule microarray, 635 nm fluorescence scan, primary screen (AID 1106); details: higher = more signal;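 note: score merges emission near 667 nm with signal to noise over three replicate slides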
# [20] = tested on: Inhibin beta A chain (activin A); assay: small molecules binding activin A – biochemical, small-molecule microarray, 635 nm fluorescence scan, primary screen (AID 1107); details: INHBA, higher = more signal;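 note: mouse activin A protein probed at 4.33 µg/mL on printed slides; score merges bound-protein fluorescence near 667 nm with spot signal-to-noise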
# Chain of Epidermal growth factor receptor (Homo sapiens) (P00533 whole entry, looked up): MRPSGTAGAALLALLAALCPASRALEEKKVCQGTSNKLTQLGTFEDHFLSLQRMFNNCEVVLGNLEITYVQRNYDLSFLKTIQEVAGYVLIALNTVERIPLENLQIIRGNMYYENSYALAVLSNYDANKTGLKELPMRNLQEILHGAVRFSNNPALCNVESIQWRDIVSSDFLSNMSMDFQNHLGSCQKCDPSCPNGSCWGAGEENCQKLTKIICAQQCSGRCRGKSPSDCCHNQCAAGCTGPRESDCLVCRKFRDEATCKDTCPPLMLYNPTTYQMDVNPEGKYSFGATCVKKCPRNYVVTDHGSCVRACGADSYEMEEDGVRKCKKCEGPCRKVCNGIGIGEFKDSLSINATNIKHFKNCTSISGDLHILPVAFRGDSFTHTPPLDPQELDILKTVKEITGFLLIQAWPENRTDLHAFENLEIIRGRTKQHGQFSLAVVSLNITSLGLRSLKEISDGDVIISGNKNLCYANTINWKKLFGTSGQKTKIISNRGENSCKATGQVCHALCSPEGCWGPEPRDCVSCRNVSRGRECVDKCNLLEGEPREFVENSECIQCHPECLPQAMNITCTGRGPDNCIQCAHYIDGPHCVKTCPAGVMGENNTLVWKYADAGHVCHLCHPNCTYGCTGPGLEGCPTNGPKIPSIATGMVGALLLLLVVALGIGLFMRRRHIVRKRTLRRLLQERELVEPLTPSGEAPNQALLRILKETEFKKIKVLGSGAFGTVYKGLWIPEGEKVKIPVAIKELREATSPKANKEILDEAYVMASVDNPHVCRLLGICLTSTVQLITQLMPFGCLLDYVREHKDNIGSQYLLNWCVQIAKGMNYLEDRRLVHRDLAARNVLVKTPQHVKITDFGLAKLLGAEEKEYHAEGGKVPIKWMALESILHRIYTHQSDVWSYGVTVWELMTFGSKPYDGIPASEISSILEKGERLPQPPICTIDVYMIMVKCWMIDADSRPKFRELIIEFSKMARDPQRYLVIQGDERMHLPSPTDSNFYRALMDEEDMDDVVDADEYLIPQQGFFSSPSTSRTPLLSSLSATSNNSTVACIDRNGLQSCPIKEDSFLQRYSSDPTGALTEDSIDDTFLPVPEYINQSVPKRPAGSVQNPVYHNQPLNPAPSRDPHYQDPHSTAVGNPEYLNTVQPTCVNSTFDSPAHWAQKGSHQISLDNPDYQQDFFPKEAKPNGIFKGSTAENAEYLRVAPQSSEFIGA
# Chain of Dickkopf-related protein 1 (Homo sapiens) (O94907 whole entry, looked up): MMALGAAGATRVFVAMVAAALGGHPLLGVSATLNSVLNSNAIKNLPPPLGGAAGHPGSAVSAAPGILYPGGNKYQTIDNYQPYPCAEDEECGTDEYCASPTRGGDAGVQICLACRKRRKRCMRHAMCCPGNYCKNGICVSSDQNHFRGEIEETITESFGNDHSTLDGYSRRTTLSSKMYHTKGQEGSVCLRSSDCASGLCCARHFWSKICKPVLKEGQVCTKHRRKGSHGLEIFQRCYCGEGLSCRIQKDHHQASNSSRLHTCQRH
# Chain of Neurogenic locus notch homolog protein 3 (Homo sapiens) (Q9UM47 whole entry, looked up): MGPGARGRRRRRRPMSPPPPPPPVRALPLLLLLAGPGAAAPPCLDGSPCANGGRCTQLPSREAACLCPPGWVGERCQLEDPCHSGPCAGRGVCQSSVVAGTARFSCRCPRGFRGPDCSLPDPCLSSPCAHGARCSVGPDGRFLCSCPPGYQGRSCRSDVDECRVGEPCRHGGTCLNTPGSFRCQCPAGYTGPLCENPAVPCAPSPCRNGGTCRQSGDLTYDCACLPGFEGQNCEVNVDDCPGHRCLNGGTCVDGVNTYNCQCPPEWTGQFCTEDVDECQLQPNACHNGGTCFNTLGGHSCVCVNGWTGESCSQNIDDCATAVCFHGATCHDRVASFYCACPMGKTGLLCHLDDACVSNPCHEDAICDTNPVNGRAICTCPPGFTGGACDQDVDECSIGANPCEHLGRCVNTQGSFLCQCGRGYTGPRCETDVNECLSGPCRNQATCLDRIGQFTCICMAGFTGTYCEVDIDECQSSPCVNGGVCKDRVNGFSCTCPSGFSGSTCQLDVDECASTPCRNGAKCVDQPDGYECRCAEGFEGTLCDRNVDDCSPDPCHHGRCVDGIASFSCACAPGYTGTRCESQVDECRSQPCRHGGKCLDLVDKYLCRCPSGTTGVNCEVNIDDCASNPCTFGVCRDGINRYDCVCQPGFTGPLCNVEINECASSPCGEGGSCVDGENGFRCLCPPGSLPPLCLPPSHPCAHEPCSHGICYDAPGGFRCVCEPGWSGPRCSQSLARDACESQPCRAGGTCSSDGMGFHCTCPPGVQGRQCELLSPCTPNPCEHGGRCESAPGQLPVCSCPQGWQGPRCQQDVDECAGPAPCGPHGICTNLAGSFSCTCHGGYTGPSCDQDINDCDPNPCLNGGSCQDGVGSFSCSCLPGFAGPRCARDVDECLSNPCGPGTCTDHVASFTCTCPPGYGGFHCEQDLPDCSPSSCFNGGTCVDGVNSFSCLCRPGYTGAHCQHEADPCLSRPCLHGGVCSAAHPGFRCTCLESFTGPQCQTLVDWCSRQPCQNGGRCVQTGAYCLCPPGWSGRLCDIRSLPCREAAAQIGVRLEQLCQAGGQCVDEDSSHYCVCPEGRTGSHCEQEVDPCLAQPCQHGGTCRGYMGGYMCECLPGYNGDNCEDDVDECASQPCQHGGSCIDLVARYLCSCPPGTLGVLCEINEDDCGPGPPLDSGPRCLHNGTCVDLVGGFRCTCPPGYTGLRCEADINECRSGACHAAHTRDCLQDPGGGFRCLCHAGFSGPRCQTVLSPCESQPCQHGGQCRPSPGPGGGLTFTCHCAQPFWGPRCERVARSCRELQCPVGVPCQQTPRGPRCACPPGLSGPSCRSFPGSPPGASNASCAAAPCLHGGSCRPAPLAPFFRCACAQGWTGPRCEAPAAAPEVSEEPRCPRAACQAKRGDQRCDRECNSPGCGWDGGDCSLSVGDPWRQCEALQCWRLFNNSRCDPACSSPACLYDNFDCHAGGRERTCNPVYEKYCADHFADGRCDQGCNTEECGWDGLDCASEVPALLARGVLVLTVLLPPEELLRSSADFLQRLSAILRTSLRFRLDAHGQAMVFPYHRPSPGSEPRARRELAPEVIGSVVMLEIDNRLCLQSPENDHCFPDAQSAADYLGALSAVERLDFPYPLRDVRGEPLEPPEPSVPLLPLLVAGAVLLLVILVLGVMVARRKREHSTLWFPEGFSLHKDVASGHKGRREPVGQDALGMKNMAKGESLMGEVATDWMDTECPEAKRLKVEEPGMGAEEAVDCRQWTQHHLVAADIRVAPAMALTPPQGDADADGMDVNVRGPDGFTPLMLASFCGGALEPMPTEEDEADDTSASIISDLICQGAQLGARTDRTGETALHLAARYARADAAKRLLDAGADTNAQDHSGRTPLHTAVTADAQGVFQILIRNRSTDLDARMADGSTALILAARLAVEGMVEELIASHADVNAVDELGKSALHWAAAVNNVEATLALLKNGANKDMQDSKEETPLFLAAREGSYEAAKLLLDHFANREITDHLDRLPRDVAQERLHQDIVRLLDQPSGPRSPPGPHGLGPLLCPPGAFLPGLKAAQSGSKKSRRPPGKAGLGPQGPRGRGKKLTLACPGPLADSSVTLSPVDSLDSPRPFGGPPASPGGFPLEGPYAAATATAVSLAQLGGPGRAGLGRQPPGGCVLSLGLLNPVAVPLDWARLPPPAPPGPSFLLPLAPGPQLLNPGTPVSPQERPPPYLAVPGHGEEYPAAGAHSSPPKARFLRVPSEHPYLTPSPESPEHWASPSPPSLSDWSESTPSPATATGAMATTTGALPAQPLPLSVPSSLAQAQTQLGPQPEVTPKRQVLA
# Chain of Torsin-1A-interacting protein 2 (Homo sapiens) (Q8NFQ8 whole entry, looked up): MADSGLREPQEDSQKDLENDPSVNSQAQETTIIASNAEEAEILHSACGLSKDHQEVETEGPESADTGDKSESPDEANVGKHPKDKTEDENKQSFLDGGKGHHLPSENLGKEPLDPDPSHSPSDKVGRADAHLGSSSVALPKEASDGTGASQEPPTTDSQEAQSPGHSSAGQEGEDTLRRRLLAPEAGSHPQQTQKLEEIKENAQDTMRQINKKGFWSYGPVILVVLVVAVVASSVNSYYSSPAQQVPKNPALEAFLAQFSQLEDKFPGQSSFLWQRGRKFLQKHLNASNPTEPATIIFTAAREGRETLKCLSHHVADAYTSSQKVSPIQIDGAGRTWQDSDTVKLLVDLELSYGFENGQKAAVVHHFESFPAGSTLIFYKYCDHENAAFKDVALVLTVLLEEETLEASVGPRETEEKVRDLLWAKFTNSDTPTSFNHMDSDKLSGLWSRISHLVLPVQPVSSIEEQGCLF
# Chain of Fibroblast growth factor 10 (Homo sapiens) (O15520 whole entry, looked up): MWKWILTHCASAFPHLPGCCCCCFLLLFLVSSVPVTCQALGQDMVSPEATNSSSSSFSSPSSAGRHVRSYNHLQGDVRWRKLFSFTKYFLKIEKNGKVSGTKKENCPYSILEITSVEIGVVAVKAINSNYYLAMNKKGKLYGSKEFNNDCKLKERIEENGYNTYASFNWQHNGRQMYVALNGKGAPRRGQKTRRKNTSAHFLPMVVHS
# Chain of Follistatin-related protein 3 (Homo sapiens) (O95633 whole entry, looked up): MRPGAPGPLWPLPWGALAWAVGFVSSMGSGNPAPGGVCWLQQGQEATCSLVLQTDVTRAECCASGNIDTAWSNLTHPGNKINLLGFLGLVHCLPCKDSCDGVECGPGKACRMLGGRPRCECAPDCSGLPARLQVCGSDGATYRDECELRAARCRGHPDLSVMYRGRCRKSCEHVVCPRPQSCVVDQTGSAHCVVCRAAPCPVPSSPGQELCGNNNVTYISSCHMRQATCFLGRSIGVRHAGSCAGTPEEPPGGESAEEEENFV
Structure (SMILES),composite z-score [1],z-score [2],z-score [3],z-score [4],composite z-score [5],z-score [6],composite z-score [7],composite z-score [8],composite z-score [9],composite z-score [10],composite z-score [11],composite z-score [12],composite z-score [13],z-score [14],composite z-score [15],composite z-score [16],composite z-score [17],composite z-score [18],composite z-score [19],composite z-score [20]
COCCCNC(=O)[C@]1(Cc2ccccc2CN=[N+]=[N-])N=C(c2ccc(OCCCO)cc2)O[C@@H]1c1ccccc1N=[N+]=[N-],0.772,-0.499 (inactive),1.07 (inactive),4.98 (inactive),2.27,1.11 (inactive),0.862,0.0289,-0.217,0.371,0.427,1.36,1.38,-0.486 (inactive),0.575,0.672,0.003,0.205,0.0122,1.4
COC(=O)C(CC#Cc1ccc2c(c1)[C@]1(C(=O)N2)[C@H](c2ccccc2OCCO)N2[C@H](c3ccccc3)[C@H](c3ccccc3)OC(=O)[C@H]2[C@@H]1C(=O)N1CCN(c2ncccn2)CC1)C(=O)OC,1.51,2.61 (inactive),1.28 (inactive),6.83 (inactive),2.15,0.173 (inactive),-0.107,1.71,1.09,-0.0982,1.01,-0.216,-0.145,-0.376 (inactive),0.683,1.29,0.484,1.27,0.891,0.143
CC(C)c1ccc(NN2C(C(O)C3CCCCC3)C=CC3C(=O)N(c4ccccc4)C(=O)C32)cc1 (stereo not given),1.02,0.487 (inactive),0.361 (inactive),-0.287 (inactive),3.07,-1.23 (inactive),0.0779,-0.0338,1.03,0.168,1.4,0.929,1.11,0.194 (inactive),0.802,1.24,0.478,1.11,0.794,0.874
C[C@]1(C(=O)O)c2ccccc2C(=O)N(Cc2cc(C(F)(F)F)cc(C(F)(F)F)c2)[C@H]1c1ccc(CO)cc1,1.43,0.652 (inactive),0.559 (inactive),-0.754 (inactive),0.834,0.305 (inactive),-0.141,0.414,0.483,-0.186,-0.822,0.324,0.55,0.487 (inactive),-0.04,-0.25,-0.641,0.142,0.123,0.41
CCOC(=O)C[C@H]1[C@H](OC(=O)c2cc3ccccc3oc2=O)[C@@H](NC(=O)Cc2ccc(OC)cc2)c2cc(OCCCO)ccc2N1C(=O)Cc1ccc(OC)cc1,0.638,-0.903 (inactive),-1.04 (inactive),-1.79 (inactive),1.65,1.52 (inactive),-0.058,0.534,0.91,-0.0313,0.776,-0.249,-0.43,-1.28 (inactive),0.703,0.382,0.455,0.789,0.328,0.156
